# Hits are enriched below; roughly 8.1% of the tested compounds scored in any of these assays.
# SW480 rereplic – DNA re-replication induction in SW480 cells | SW480 DNA re-replication, Hoechst DNA content imaging, 48 h | Potency, µM (titrated, usually from 46.1 µM), without a hit: at the top dose re-replication activation, hits mostly activators | 1.8% of 340,000 active; also: % of control where 0% means no effect; nearly all actives have a fitted effect of over 55% in size
#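 Image-based read-out: total Hoechst fluorescence of nuclei (405 nm excitation, 500-530 nm emission), with hits raising the fraction of high-intensity nuclei. SW480 colon cells incubated 48 hr with compounds at 37 C.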
# KB-3-1 cytotox – KB-3-1 parental cell cytotoxicity | AID 1347075 | KB-3-1 viability, CellTiter-Glo ATP luminescence, 72 h | Potency, µM (doses to about 46.1 µM), most hits filed as cytotoxic | 1.4% of 400,000 active; also: % is scaled to controls: 0 for no effect and ±100 for the full control effect; nearly all actives have a fitted effect of over 60% in size
#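 72 h, 37 °C compound treatment of KB-3-1 parental cells; CellTiter-Glo added, 10 min, luminescence read. Data corrected against DMSO-only plates and normalized before curve fitting.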
# MCF10A rereplic – inducers of DNA re-replication in MCF 10A breast cells; AID 624296; Potency, µM (top dose mostly 46.1 µM), without a hit: at the top dose activity, positive = re-replication, actives largely listed as activators; MCF 10A DNA re-replication, Hoechst nuclear intensity, 48 h; 2.9% of 350,000 active; also: % of control where 0% means no effect; nearly all actives have a fitted effect of over 50% in size
# KB-V1 MDR tox – KB-V1 MDR subline cytotoxicity | KB-V1 MDR cells viability, CellTiter-Glo, 72 h | Potency, µM (highest dose often 46.1 µM), actives largely listed as cytotoxic | 3.4% of 400,000 active | AID 1347076; also: % is scaled to controls: 0 for no effect and ±100 for the full control effect; nearly all actives have a fitted effect of over 60% in size
#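 Cells of the MDR subline KB-V1 are plated, dosed with compound at multiple concentrations, and incubated 72 h at 37 degrees C; CellTiter-Glo is then added and luminescence read after 10 min.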
# ELG1 repair inh – inhibitors of ELG1-dependent DNA repair in HEK293T cells | 2.3% of 330,000 active | HEK293T ELG1-luciferase reporter, luminescence, 16 h; DNA damage induced by 5-fluorouridine | Potency, µM (doses to about 46.1 µM), for the others: top-dose activity change, negative = inhibition, usual class: inhibitors; also: % is scaled to controls: 0 for no effect and ±100 for the full control effect; nearly all actives have a fitted effect of over 55% in size
#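 Luminescence from the luciferase reporter, measured 30 min after ONE-Glo reagent at room temperature, was the read-out. Beforehand, 2,000 cells per well were exposed for 16 hr at 37 °C to 5-fluorouridine together with compound or vehicle.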
# The depositor's hits bear a star; i = inactive; ? = inconclusive; . = no result shown; [ ] = dose if it differs, or a comment. Calls follow the shape of the dose curve; as a rule, active = well fitted curve in the direction sought with a large enough effect; inconclusive = small, poorly fitted or top-dose-only effect, or another doubt; inactive = no such curve, though single readings can be large; an effect the other way counts as inactive or inconclusive. Potency is read from the fitted curve at half-maximal effect.
SMILES,SW480 rereplic,KB-3-1 cytotox,MCF10A rereplic,KB-V1 MDR tox,ELG1 repair inh
COc1cc(C(=O)Oc2cccc(/C=N/NC(=O)c3cc(C)[nH]n3)c2)cc(OC)c1OC,1.0%,i,3.1%,i,-17.5%
CCC(C)(C#CCN1CCCCC1)OCCC#N (configuration not stated),18.4µM*,i,-3.2%,i,12.3%
Cn1cccc1C(=O)Nc1nc(-c2ccccn2)cs1,?,10.3µM*,17.1%,?,?
C[C@@H]1CN([C@@H](C)CO)S(=O)(=O)c2ccc(Br)cc2O[C@H]1CN(C)C(=O)Nc1ccc(C(F)(F)F)cc1,.,?,.,i,.
CCN(C(=O)Cc1cccs1)c1nnc(-c2cc(OC)c(OC)c(OC)c2)s1,-9.3%,i,3.9%,i,2.91µM*
CC/C(=N\Nc1ccc([N+](=O)[O-])cc1)c1ccccc1,?,i,16.4µM*,i,?
CCn1ncc(/C=N\NC(=O)COc2cc(C)cc(C)c2)c1C,?,?,8.6%,11.6µM*,?
COc1ccccc1NC(=O)Cn1nnc(-c2ccccc2NS(=O)(=O)c2ccccc2)n1,?,?,6.7%,5.8µM*,?
Cc1ccc2cc(CN(CCN(C)C)C(=S)Nc3ccccc3)c(=O)[nH]c2c1C,?,?,-0.6%,i,9.2µM*
CCCCCCCCNc1ccccc1S(=O)(=O)NCc1ccccc1,-6.0%,i,5.17µM*,i,-8.8%
CCOC1=C2[C@@H](CN(S(=O)(=O)c3ccc(C)cc3)[C@H]2c2ccccc2Cl)[C@H]2C(=O)N(C(C)(C)C)C(=O)[C@H]2C1,.,i,.,?,.
CC(C)n1c(SCC(=O)Nc2nc3ccccc3s2)nc2c1c(=O)n(C)c(=O)n2C,?,i,?,i,.
Cc1ccc(NC(=S)NNC(=O)C2CC2c2ccc(C)cc2)cc1 (configuration not stated),38.8%,i,7.6%,i,-3.2%
CCOc1ccc(S(=O)(=O)c2c(C(=O)c3ccc(C)cc3)cnc3cc4c(cc23)OCCO4)cc1,0.3%,i,2.5%,i,-4.8%
COc1ccc(/C=N/Nc2nc(Nc3ccccc3)nc(N3CCCCC3)n2)cc1OC,1.2%,?,9.3%,?,5.8µM*
CC1=CC(C)(C)N(S(=O)(=O)c2ccc(F)cc2)c2ccccc21,20.6µM*,i,?,i,-2.3%
COc1cc(NC(=O)c2ccccc2F)ccc1NC(=O)c1cc2ccccc2o1,?,i,2.31µM*,i,-3.6%
Cc1ccc(S(=O)(=O)N2C[C@H]3C(=O)C[C@@H](c4ccccc4)N(S(=O)(=O)c4ccccc4[N+](=O)[O-])[C@H]3C[C@H]2c2ccccc2)cc1,.,i,.,i,.
C=CCn1c(=O)c(C(=O)Nc2ncccc2C)c(O)c2ccccc21,.,i,.,i,.
CCn1c(-c2cc(OC)c(OC)c(OC)c2)n[nH]c1=S,4.1%,i,-7.5%,10.3µM*,?
CC1CCCC(C)N1C(=O)CSc1ccc(-c2ccc3c(c2)OCCO3)nn1 (configuration not stated),10.9%,i,26.0%,i,-3.8%
CCN1C(=O)/C(=C2/Sc3ccc(OC)cc3N2C)SC1=Nc1cccc(O)c1,-2.0%,i,-1.4%,i,-8.6%
CC1CCN(C(=O)c2[nH]cnc2C(=O)Nc2ccc(Cl)cc2)CC1,-59.7%,?,0.5%,i,-14.1%
COc1cc2c3nnc(-c4ccc(F)cc4)c-3cn(Cc3ccc(F)cc3)c2cc1OC,?,?,18.4µM*,i,?
CCOC(=O)CN1C(C(=O)c2ccccc2)=C(OC(=O)c2ccccc2)c2ccccc2S1(=O)=O,.,i,.,i,.
SMILES,SW480 rereplic,KB-3-1 cytotox,MCF10A rereplic,KB-V1 MDR tox,ELG1 repair inh
N#CCCC1CCCC=C1N(Cc1ccccc1)C(=O)C(Cl)Cl (configuration not stated),3.8%,i,10.3µM*,?,5.6%
CN(Cc1ccccc1)C(=O)[C@@H]1CCCN1S(=O)(=O)c1ccc(Cl)cc1,-2.1%,i,-18.8%,?,5.2%
CCc1nc2c(OCc3ccc(OC)cc3)cccn2c1N(C)C(=O)C(C)C,.,i,.,i,.
Cc1ccc(C)n1-c1ccc(N2CCOCC2)c([N+](=O)[O-])c1,?,?,?,i,?
COc1cccc(Oc2ccc(C(F)(F)F)cc2NC(=O)c2cccc(F)c2)c1,-2.7%,?,-52.5%,20.6µM*,1.0%
O=c1c(-c2ccco2)[n+]([O-])c2ccccc2n1OCc1ccccc1[N+](=O)[O-],-8.2%,?,18.6%,i,23.1µM*
C=CCN1C(C(=O)c2ccccc2)=C(OC(=O)COc2ccccc2)c2ccccc2S1(=O)=O,?,?,?,11.6µM*,?
Cc1nc2cc(F)ccc2n1C1CCN(C(=O)c2ccc(F)cc2F)CC1,0.2%,i,6.9%,i,9.2µM*
COc1ccc(CC(=O)N2CCN(c3ccc(F)cc3)CC2)cc1,-6.8%,i,2.0%,i,-13.6%
CC1(C)CC(NC(=O)C2CCC(=O)N(Cc3ccccc3F)C2)CC(C)(C)C1 (configuration not stated),0.2%,.,5.1%,.,?
O=C(CCCCCn1c(SCc2ccncc2)nc2ccccc2c1=O)NCc1ccco1,2.1%,i,?,?,18.4µM*
Cc1ccc(C(=O)NC(C)C2CC3CCC2C3)cc1 (configuration not stated),-10.6%,i,?,i,.
COc1cc(Cn2c(=O)oc3ccc(C)cc32)ccc1OCCC(C)C,.,i,.,?,.
COc1ccc2cc(-c3cc(C(=O)OCC(=O)NC4CCS(=O)(=O)C4)c4ccccc4n3)ccc2c1 (configuration not stated),?,i,7.31µM*,i,?
CCNS(=O)(=O)c1ccc2c(c1)n(C)c(=O)n2C,-6.5%,i,-3.7%,i,4.9%
COCCNC(=O)C(=O)Nc1ccc2c(c1)N(S(=O)(=O)c1cccs1)CCC2,2.59µM*,?,?,?,-1.1%
COc1ccc(-c2csc(-c3ccc(O)cc3)n2)cc1,7.31µM*,4.11µM*,14.6µM*,2.59µM*,?
Cc1ccc(COc2ccc(-c3cc(C(F)(F)F)n4nc(C)cc4n3)cc2)cc1,.,i,.,i,.
CC(C)N1CC2=C(OC(N)=C(C#N)C2c2cccnc2)/C(=C/c2cccnc2)C1 (configuration not stated),-1.9%,i,9.0%,i,13.0%
O=C(NCCn1cc(SCc2ccccc2)c2ccccc21)c1ccccc1F,-0.5%,?,?,?,13µM*
Cc1cccc(OCC(=O)NCC(=O)N/N=C/c2cc(Br)ccc2OCc2ccccc2)c1,?,i,8.5%,i,25.9µM*
CC(=O)N/C(=C\c1ccccc1)C(=O)OCc1cccc(S(=O)(=O)N(C)C)c1,1.6%,i,-0.2%,i,7.3µM*
Cc1c(N(C(=O)CNC(=O)c2ccccc2)C2(C(=O)NC3CCCC3)CCCCC2)c(=O)n(-c2ccccc2)n1C,7.8%,i,15.4%,i,7.3%
S=C(NCc1ccco1)N1CCN(c2nc(-c3ccccc3)cs2)CC1,-0.8%,?,6.9%,?,?

# Compound activity from PubChem.
